# Screens: PubChem BioAssay, several laboratories
# In the library only some 2.4% were active in any assay of this set; here they are far more common.
# NOD2 RIPK2 PPI: inhibitors of human NOD2-RIPK2 interaction | O43353 | CHO BLA complementation NOD2-RIPK2, CCF4 ratio | inhibition, % at 4.98 µM | actives 0.38% (n = 360,000); in the data active = inhibition above about 21%
# TLR4-MyD88 BLA: blocks binding of human TLR4 to MyD88. O00206+Q99836. HeLa CL3-4 TLR4/MyD88 BLA complementation, FRET ratio. inhibition, % at 8.4 µM. actives 0.18% (n = 200,000). AID 861; in the data active = inhibition above about 25%
# Target sequence (O00206 whole entry, looked up): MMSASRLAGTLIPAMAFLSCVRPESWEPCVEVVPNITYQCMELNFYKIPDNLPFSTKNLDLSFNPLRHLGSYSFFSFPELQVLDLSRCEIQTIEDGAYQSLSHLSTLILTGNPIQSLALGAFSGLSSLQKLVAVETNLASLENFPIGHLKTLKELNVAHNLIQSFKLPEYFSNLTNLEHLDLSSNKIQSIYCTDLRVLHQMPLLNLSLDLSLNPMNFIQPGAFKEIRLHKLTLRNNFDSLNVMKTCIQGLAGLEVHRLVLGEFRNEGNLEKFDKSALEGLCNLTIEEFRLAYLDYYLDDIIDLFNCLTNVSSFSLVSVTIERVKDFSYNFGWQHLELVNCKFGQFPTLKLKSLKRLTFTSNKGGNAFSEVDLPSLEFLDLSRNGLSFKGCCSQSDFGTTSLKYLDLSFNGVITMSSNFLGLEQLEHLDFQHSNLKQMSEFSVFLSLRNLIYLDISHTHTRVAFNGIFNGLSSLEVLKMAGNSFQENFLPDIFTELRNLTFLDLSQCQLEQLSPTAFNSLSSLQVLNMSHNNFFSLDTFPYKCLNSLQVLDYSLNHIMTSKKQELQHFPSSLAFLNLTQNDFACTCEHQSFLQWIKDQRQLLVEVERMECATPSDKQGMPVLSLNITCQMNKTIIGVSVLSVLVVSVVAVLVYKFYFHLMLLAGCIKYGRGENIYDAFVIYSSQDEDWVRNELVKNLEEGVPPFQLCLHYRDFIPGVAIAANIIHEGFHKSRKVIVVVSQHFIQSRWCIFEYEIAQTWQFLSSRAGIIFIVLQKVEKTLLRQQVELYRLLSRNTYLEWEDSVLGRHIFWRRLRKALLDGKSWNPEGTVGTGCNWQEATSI
# Target sequence (Q99836 whole entry, looked up): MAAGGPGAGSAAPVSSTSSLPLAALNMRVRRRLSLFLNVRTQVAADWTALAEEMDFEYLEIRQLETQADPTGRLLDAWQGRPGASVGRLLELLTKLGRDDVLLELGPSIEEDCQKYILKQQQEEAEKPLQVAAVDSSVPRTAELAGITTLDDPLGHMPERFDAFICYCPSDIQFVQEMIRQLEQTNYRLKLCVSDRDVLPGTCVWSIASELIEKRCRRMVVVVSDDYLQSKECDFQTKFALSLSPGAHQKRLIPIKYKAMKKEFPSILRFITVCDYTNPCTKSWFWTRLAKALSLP
# m5-HT2A agonist: agonists of mouse serotonin 5-HT2A receptor (HTR2A); actives 0.66% (n = 360,000); AID 624169; activation, % at 7.6 µM; CHO-K1 mHTR2A beta-arrestin complementation, luminescence; percent of 30 µM serotonin response; P35363;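 active = activation above a run cutoff, the mean activation of all tested compounds plus 3 SD, cut at about 14% in these data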
# ANO1 block: blocks the mouse calcium-activated chloride channel TMEM16A; HEK293 TMEM16A/YFP iodide influx fluorescence, ionomycin; normalized B-score (activity score, 25-100; higher = stronger inhibition) at 10 µM; actives 1.2% (n = 310,000);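 active = ratio plate-corrected score three or more library SD toward inhibition, starting fluorescence score within five deviations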;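 note: score derived from kinetic fluorescence span divided by baseline fluorescence per well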
# TLR9-MyD88 block: TLR9-MyD88 interaction inhibition. Q9NR96+Q99836. CHO BLA complementation TLR9-MyD88, CCF4 FRET ratio. inhibition, % at 4.98 µM. actives 0.21% (n = 340,000);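 active = inhibition above the mean over all tested compounds plus 3 SD, cut at about 21% in these data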
# ANO1 activ: activators or potentiators of mouse TMEM16A chloride channel; B-score at 10 µM; Q8BHY3; HEK293 TMEM16A/YFP-H148Q/I152L, iodide quench fluorescence; hits give low values; actives 0.3% (n = 340,000);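 active = fluorescence-ratio B-score plate-corrected deviation score at least 3 library SD below zero, with starting fluorescence score within 5 deviations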;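 note: channel opened by trigger with iodide after compound preincubation; score built on the fluorescence ratio of max minus min over baseline; more negative score means more quench and so TMEM16A activation or potentiation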
# Hits are given with their value; 0 = inactive; - = no result shown.
SMILES,NOD2 RIPK2 PPI,TLR4-MyD88 BLA,m5-HT2A agonist,ANO1 block,TLR9-MyD88 block,ANO1 activ
Cc1nnc(NC(=O)c2cc(S(=O)(=O)N(C)C)ccc2N2CCCC2)s1,0,-,0,-,0,0
Cc1ccc2[nH]cc(CCNC(=O)C3CCCO3)c2c1 (configuration not stated),0,-,0,0,0,0
CC(NS(=O)(=O)c1ccc(Cl)c(Cl)c1)C(=O)OCC(=O)N1CCCCCC1 (configuration not stated),0,-,0,-,0,0
c1ccc(SC23CCCCN(CCC2)[C@]32CO2)cc1 (some centres not stated),0,-,0,-,-,-
CCC(C)N=C1SCC(C)(/C=N/O)S1 (configuration not stated),0,0,0,0,0,0
Clc1ccccc1N1CCN(Cc2ccco2)CC1,0,-,0,0,0,0
CCc1ccc(Nc2n[n+](-c3ccccc3)c(-c3ccc(OCc4ccccc4)cc3)s2)cc1,0,-,0,100,0,0
Cc1ccc(NC(=O)/C=C/c2ccco2)cc1S(=O)(=O)N1CCCCCC1,0,-,0,25,0,0
C[C@H](CO)N1C[C@H](C)[C@@H](CN(C)S(=O)(=O)c2ccccc2)Oc2ccc(NS(=O)(=O)c3ccccc3)cc2C1=O,0,-,0,-,0,-
O=[N+]([O-])C(C1CCS(=O)(=O)C1)C1CCS(=O)(=O)C1 (configuration not stated),0,0,0,0,-,0
Cc1ccccc1OCC(O)CN(CCO)Cc1ccccc1 (configuration not stated),0,0,0,0,0,-38
O=C(NCC1CCCO1)C1CCN(C2CCN(C(=O)CC3CCCC3)CC2)CC1 (configuration not stated),0,0,0,0,0,-6.61
C#CCOCCOCCOCCNc1nc(N2CCN(C(=O)CCCCCCCCCCNC(=O)Cn3cc(C[C@@H](C)O)nn3)CC2)nc(N2CCN(C(=O)CCCCCCCCCCNC(=O)[C@H](CCCCN)n3cc(C[C@@H](C)CC)nn3)CC2)n1,24,-,0,0,0,0
COC(=O)[C@]1(Sc2ccc(C)cc2)CC(=O)N[C@@H]1c1ccco1,0,-,0,-,-,-
O=[N+]([O-])c1ccc(NNC(=S)Nc2ccc(F)cc2)cc1,0,0,0,100,0,0
C[C@H](CO)N1C[C@H](C)[C@@H](CN(C)C(=O)NC2CCCCC2)Oc2ccc(NC(=O)Nc3ccc(C(F)(F)F)cc3)cc2C1=O,0,-,0,-,0,-5
O=C(CN1C(=O)C2CC=CCC2C1=O)NC1CCCc2ccccc21 (configuration not stated),0,0,0,0,0,-23
O=C(NC1=NC2CCCCC2N1)c1ccccc1 (configuration not stated),0,0,0,0,0,-6.6
O=C(O)Cc1ccc(NC(=O)CCN2C(=O)c3ccc([N+](=O)[O-])cc3C2=O)cc1,0,0,0,-,0,-6.3
Cc1cc(O)c2c(c1)C(=O)c1cc(O)cc(O)c1C2=O,0,-,0,100,0,0
CS(=O)(=O)Nc1ccc(-c2nnc3n2CCCCC3)cc1,0,-,0,0,0,0
CCC1(c2ccc(F)cc2)NC(=O)N(CC(=O)Nc2cc(C)on2)C1=O (configuration not stated),0,-,0,-,0,-39
O=C(N/N=C/c1sc(N2CCOCC2)nc1-c1ccccc1)c1ccccc1O,0,0,0,100,0,0
COc1cccc(C(=O)C2CCCN(C/C=C/c3ccccc3OC)C2)c1 (configuration not stated),0,0,0,0,0,0
COc1ccc(-c2csc(NC(=O)c3ccccc3OC)c2C(=O)O)cc1OC,0,-,0,0,0,0
O=C(CCCSc1nnc(SCCCC(=O)c2ccc(F)cc2)s1)c1ccc(F)cc1,0,0,0,25,0,0
Cc1ccccc1C(=O)N1c2ccccc2OCC1C(C)(C)C (configuration not stated),0,-,0,0,0,0
O=C1CCCN1CCC1CCN(C2CC(=O)N(c3ccc(Cl)cc3)C2=O)CC1 (configuration not stated),22,0,0,0,0,0
Cc1ccc(C2CC(=O)C=C(O)C2)cc1 (configuration not stated),0,0,0,100,0,0
